Assays:
Settings in all cases: concentration: 1 μM, replicates: in singlicate; n = 1
[1] = tested on: T1, JNK2
T1 construct: gene MAPK9

[2] = tested on: T2, JNK3
T2 construct: gene MAPK10

[3] = tested on: KIT-autoinhibited
[4] = tested on: KIT
[5] = tested on: LATS1
[6] = tested on: LATS2
[7] = tested on: LCK
[8] = tested on: LIMK1
[9] = tested on: LIMK2
[10] = tested on: T3, LKB1
T3 construct: gene STK11
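Also: KINOMEscan kinase panel screen.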

Structure (SMILES) | %Inh [1] | %Inh [2] | %Inh [3] | %Inh [4] | %Inh [5] | %Inh [6] | %Inh [7] | %Inh [8] | %Inh [9] | %Inh [10]
Cn1c(=O)c(F)c(Nc2ccc(I)cc2F)c2c(=O)n(OC[C@H](O)CO)cnc21 | 0% | 0% | 0% | 7% | 18% | 0% | 1% | 14% | 26% | 0%
COc1ccc(-n2cnc3c(N)ncnc32)cc1 [SKF-97236] | 0% | 0% | 2% | 94.2% | 25% | 34% | 31% | 2% | 0% | 0%
OCCCNc1nccc(-c2c(-c3cccc(C(F)(F)F)c3)nn3cc(C(F)(F)F)ccc23)n1 [GW630813] | 13% | 15% | 13% | 2% | 0% | 0% | 0% | 0% | 12% | 16%
CN1C(=O)C(Nc2ccccc2)=C(c2ccccc2)C1=O [SB-300079] | 0% | 0% | 17% | 0% | 0% | 0% | 0% | 0% | 0% | 13%
CC(C)(C)c1ccc(C(=O)Nc2cn3cc(-c4ccccc4)ccc3n2)cc1 | 0% | 0% | 0% | 92.6% | 0% | 0% | 8% | 10% | 0% | 15%
COC(=O)c1c(-c2ccccc2)c2cc(C)ccc2c(=O)n1Cc1ccccc1 | 32% | 48% | 0% | 75% | 0% | 0% | 0% | 5% | 0% | 0%
Cl.c1ccc(Cn2cnc3cc(Nc4ncnc5ccccc45)ccc32)cc1 [GW272142] | 7% | 0% | 4% | 0% | 0% | 0% | 25% | 0% | 4% | 0%
COc1cc2nccc(Nc3ccc(OCc4ccc(NC(C)=O)cc4)cc3)c2cc1OC.Cl [GW440135] | 0% | 0% | 12% | 100% | 0% | 0% | 22% | 0% | 0% | 0%
COc1ccc(Nc2nccc(N3CCC(NS(=O)(=O)c4ccc(NC(C)=O)cc4)C3)n2)cc1 (stereo not drawn) [GSK1379729] | 0% | 0% | 0% | 9% | 0% | 0% | 23% | 14% | 10% | 0%
Nc1ncnc2c1ncn2-c1cccc2ccccc12 [SKF-97184] | 0% | 0% | 20% | 8% | 18% | 0% | 0% | 0% | 0% | 92.8%
COc1cc(OC)cc(-c2cc3cnc(N)nc3nc2NC(=O)NC(C)(C)C)c1 | 0% | 0% | 0% | 0% | 0% | 34% | 0% | 0% | 0% | 0%
O=C(Nc1ccc2c(c1)OCO2)NC1CCN(c2ccnc(NCc3ccc(F)cc3)n2)CC1 [GSK1379859] | 0% | 0% | 0% | 2% | 0% | 0% | 14% | 0% | 21% | 6%
COc1cc2ncn(-c3cc(OCc4ccncc4Br)c(C(N)=O)s3)c2cc1OC [GW854278] | 5% | 5% | 5% | 24% | 22% | 0% | 25% | 0% | 8% | 0%
CCC(=O)c1c(-c2ccccc2)c2cc(Cl)ccc2c(=O)n1Cc1cc(S(C)(=O)=O)n(CCC(C)(C)O)n1 | 99.9% | 99.9% | 0% | 11% | 31% | 17% | 13% | 0% | 16% | 3%
Nc1n[nH]c2ncc(-c3ccccc3)cc12 [SB-517081] | 14% | 5% | 13% | 83% | 0% | 0% | 7% | 0% | 9% | 0%
O=c1cc(N2CCOCC2)nc2n(Cc3ccc(F)c(Cl)c3)ccn12 [GSK2297099] | 8% | 5% | 0% | 9% | 4% | 0% | 0% | 7% | 6% | 0%
O=C(Nc1n[nH]c2cc(-c3ccccc3F)ccc12)C1CC1 [SB-733371] | 16% | 15% | 0% | 10% | 27% | 0% | 6% | 0% | 0% | 30%
CCc1ccc(-c2ccc3c(c2)-c2nn(C)cc2S(=O)(=O)N3C)cc1 | 0% | 0% | 53% | 0% | 0% | 0% | 17% | 0% | 0% | 21%
